Reference: PubChem BioAssay (NCI)
The panel holds about 79,000 compounds, 15% with a hit somewhere; the sample as a whole holds those more often. Active and inactive are the calls of the source. Cut-off read from the data, not from the text of the source: active = growth inhibition above about 70%; inactive = the rest.

Assays:
[1] = NCI Yeast Anticancer Drug Screen. Data for the rad50 strain (AID 155);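 note: 0% = growth of vehicle-only cultures of the same strain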; settings: S. cerevisiae rad50 strain growth inhibition; at 50.0 µM; stronger effect = higher value
Method in brief: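 Cells are treated with compound, grown, and their growth is then scored against vehicle-only cultures of the same repair-deficient yeast strain.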

[2] = NCI Yeast Anticancer Drug Screen. Data for the mec2-1 strain (AID 157); settings: S. cerevisiae mec2-1 strain, at 50.0 µM, stronger effect = higher value
Method in brief: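 Mutant yeast (mec2-1) grown with compound; growth inhibition relative to vehicle control reported.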

[3] = NCI Yeast Anticancer Drug Screen. Data for the sgs1 mgt1 strain (AID 161);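 note: 0% = growth of cultures given vehicle only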; settings: S. cerevisiae sgs1 mgt1 strain, at 50.0 µM, stronger effect = higher value
Method in brief: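 This yeast growth screen uses a strain with defined DNA-repair lesions; compound-treated growth is compared with vehicle-treated growth.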

[4] = NCI Yeast Anticancer Drug Screen. Data for the cln2 rad14 strain (AID 165);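 note: 0% = growth equal to vehicle treated cultures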; settings: S. cerevisiae cln2 rad14 strain, at 50.0 µM, stronger effect = higher value
Method in brief: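 Readout is yeast growth inhibition versus vehicle-treated controls, using a strain with cln2 and rad14 alterations exposed to compound.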

[5] = NCI Yeast Anticancer Drug Screen. Data for the bub3 strain (AID 167); settings: S. cerevisiae bub3 mutant strain, at 50.0 µM, stronger effect = higher value
Method in brief: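 Part of a panel of yeast mutants defective in DNA damage repair or cell cycle regulation. Each strain is grown with compound, and inhibition is calculated relative to solvent-treated cultures.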

[6] = NCI Yeast Anticancer Drug Screen. Data for the mlh1 rad18 strain (AID 175); settings: S. cerevisiae mlh1 rad18 strain growth inhibition; at 50.0 µM; stronger effect = higher value
Method in brief: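 Genetically defined yeast (DNA repair-deficient) exposed to compounds; growth inhibition determined relative to vehicle.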

Measured: growth inhibition

COC(=O)CC(NC(=O)CNC(=O)OCc1ccccc1)C(=O)NCC(=O)Oc1ccc([N+](=O)[O-])cc1 (centres undefined)
inactive: [1] 21% | [2] 2% | [3] 18.8% | [4] 15.1% | [5] -0.65% | [6] 12%

CC(/C=C/c1ccccc1)=N\NC(=S)N/N=C(C)/C=C/c1ccccc1
inactive: [1] 10.5% | [2] 37.6% | [3] 21.5% | [4] 9.3% | [5] 49.5% | [6] 11.1%

COc1cc2c(cc1O)C(=O)CCC(C(=O)O)=C2
inactive: [1] 14.2% | [2] -12.8% | [3] 3.65% | [4] -14.8% | [5] 2% | [6] 14.6%

Nc1ccc2ccccc2c1Cl
inactive: [1] -9.05% | [2] -38.5% | [3] -11.4% | [4] 6% | [5] -44.4% | [6] -11.3%

CC12C=C[C@]3(CC[C@@H]4[C@@](C)(CO)CCC[C@]4(C)C3CC1)C2 (some centres undefined)
inactive: [1] 13.4% | [2] -2.7% | [3] 12.9% | [4] 8.25% | [5] 15.3% | [6] 7.6%

Cc1ccc(S(=O)(=O)Nc2ccc3nc(C)oc3c2)cc1
inactive: [1] 26.4% | [2] -18.1% | [3] 44.1% | [4] 14.7% | [5] 45% | [6] 17%

NC(CCCC(N)P(=O)(O)c1ccccc1)P(=O)(O)c1ccccc1 (centres undefined)
inactive: [1] -37.9% | [2] -40.5% | [3] -63.5% | [4] -9.65% | [5] -45.5% | [6] -46.6%

O=C(O)CNC1=NCCN1
inactive: [1] -0.8% | [2] 2.5% | [3] -8.4% | [4] -41.4% | [5] -24.1% | [6] -3.2%

CC1(C)CCc2cc3c(cc2O1)OC(C)(C)CC3=O
inactive: [1] 9.05% | [2] 8.75% | [3] -15.9% | [4] 22.4% | [5] -1.45% | [6] -17.4%

C(=C\c1ncc(-c2ccccc2)cc1-c1ccccc1)/c1ccccc1
inactive: [1] -12.3% | [2] -20.8% | [3] 5.8% | [4] -6.8% | [5] 0.75% | [6] -1.9%

Cn1nnnc1CC(=O)O
inactive: [1] 1.3% | [2] -12.9% | [3] 1.15% | [4] -22.8% | [5] -2.05% | [6] -12.5%

O=C(O)C(Cc1cccs1)(Cc1cccs1)C(=O)O
inactive: [1] -9% | [2] -4.6% | [3] -2.9% | [4] -18.7% | [5] -9.75% | [6] -2.2%

Cn1c(NCCN2CCCCC2)c(C(=O)/C=C/c2ccccc2)c(=O)n(C)c1=O
inactive: [1] 15.3% | [2] 19.4% | [3] 8.65% | [4] 17.6% | [5] -1.5% | [6] 20.8%

COc1ccc(CNc2cnc3cc(N)ccc3n2)cc1OC
inactive: [1] -12.3% | [2] -34.5% | [3] -37.5% | [4] 3.15% | [5] -19.3% | [6] -16.4%

O=c1[nH]nc(-c2ccccc2)n1-n1cccc1
inactive: [1] -9.25% | [2] -26.1% | [3] -5.95% | [4] -3.6% | [5] -12.3% | [6] -6.25%

Cc1cc(SCC(=O)c2ccccc2)nc2ccccc12
inactive: [1] -6.75% | [2] -24.1% | [3] -8.85% | [4] -2.25% | [5] -53.1% | [6] -2.7%

CCCCCOC(=O)CC(c1ccccc1)N1CCCCC1 (centres undefined)
inactive: [1] 32.5% | [2] -6.65% | [3] 19.1% | [4] -23% | [5] 23.3% | [6] 6.4%

O=C(C=c1sc(=CC(=O)c2ccccc2)s1)c1ccccc1
inactive: [1] -3.5% | [2] -4.35% | [3] 14.7% | [4] -41.3% | [5] 2.1% | [6] -35.6%

O=C1NCC2(CCN(CC3COc4ccccc4O3)CC2)N1c1ccccc1 (centres undefined)
inactive: [1] -23.3% | [2] -18.2% | [3] -21% | [4] -2.95% | [5] -3.2% | [6] -34.5%

C=C1C(=O)OC2(C)CCC1CC1OC1(C)CC/C=C(\C)CCC2OC(C)=O (centres undefined)
inactive: [1] -3.95% | [2] -6.55% | [3] 17.4% | [4] 8.25% | [5] -3% | [6] 7.85%

COC(=O)C1(O)CC(=O)CCC1c1ccc(OC)cc1 (centres undefined)
inactive: [1] 9.75% | [2] -1.35% | [3] -14.8% | [4] -10.3% | [5] -38% | [6] -17.1%

C=CCC(C#N)C1=CCCCC1 (centres undefined)
inactive: [1] -6.85% | [2] -26.6% | [3] -12.4% | [4] -4.3% | [5] -23.6% | [6] -5.75%

CCCCCCCCn1c(C)nc2c(cnn2C)c1=O
inactive: [1] -9.6% | [2] -19.2% | [3] -6.15% | [4] 20.9% | [5] 36.1% | [6] 4.8%

OCC(O)CS (centres undefined)
inactive: [1] -15.2% | [2] 0.1% | [3] -4.8% | [4] 36.1% | [5] -4.5% | [6] -15.5%

CCOC(=O)c1c(C)c2c(n1C)CC/C(=C\N1CCOCC1)C2=O
inactive: [1] 11.3% | [2] 13.1% | [3] 13.6% | [4] -13.8% | [5] 14.5% | [6] 15.2%

CCCCC(CC)COC(=O)CSC#N (centres undefined)
inactive: [1] -6.7% | [2] -7.55% | [3] -9.85% | [4] -15.6% | [5] 2.05% | [6] -15.1%

CC(=O)OCc1ccc(C)cc1
inactive: [1] -9.05% | [2] 6.6% | [3] -12.7% | [4] -32.8% | [5] -14.9% | [6] 0.3%

Cc1ccc(C2=Nc3cccc4cccc(c34)N2)cc1
inactive: [1] -40% | [2] -71.7% | [3] -26.3% | [4] 11.1% | [5] -2.2% | [6] -8.85%

FC1(F)C2(OCCO2)C(F)(F)C12OCCO2
inactive: [1] -1.6% | [2] -5.25% | [3] -1.8% | [4] -1.1% | [5] -8.5% | [6] -4.8%

COc1cc2oc3cc(OC)c(OC)c(CC=C(C)C)c3c(=O)c2c(O)c1CC=C(C)C
inactive: [1] -1.45% | [2] -30.6% | [3] 0.15% | [4] 5.8% | [5] -30.6% | [6] 21.2%

Cn1ncc2c(Nc3cc(Cl)ccc3Cl)ncnc21
inactive: [1] -3.05% | [2] -1.9% | [3] 4.35% | [4] -52.8% | [5] 3.7% | [6] -1.95%

CCOC(=O)C(=O)Cc1ccccc1[N+](=O)[O-]
inactive: [1] 26.1% | [2] 0.1% | [3] 7.75% | [4] -3.95% | [5] -3.8% | [6] 38%

CSc1nc2c(c(=O)n1C)N=C(c1ccc([N+](=O)[O-])cc1)CC(c1ccccc1)N2 (centres undefined)
inactive: [1] 6.8% | [2] 3.1% | [3] 17.8% | [4] 10.7% | [5] 18.1% | [6] -16.2%

O=C(C(=O)c1ccccc1)c1ccccc1
inactive: [1] 9.35% | [2] -0.75% | [3] 11.7% | [4] -22.1% | [5] 9.9% | [6] -1.15%

CS(=O)c1nsc(S(C)=O)c1C#N (centres undefined)
inactive: [1] 1.05% | [2] -9.7% | [3] -1.5% | [4] -35.6% | [5] -9.95% | [6] -10.6%

NNC(=O)/C(=C/c1cccc([N+](=O)[O-])c1)NC(=O)c1ccccc1
inactive: [1] -41.4% | [2] -25.4% | [3] -15.9% | [4] 7.5% | [5] -16.4% | [6] -24.1%

CCOc1ncnc2ccc(Cl)cc12
inactive: [1] -8.65% | [2] -3.7% | [3] -4.45% | [4] -18.1% | [5] 0.65% | [6] 0%

C=C(Cl)C(=O)O
inactive: [1] -11.3% | [2] -20.2% | [3] 18.9% | [4] -0.55% | [5] -25.4% | [6] -7.55%

CN(C=O)C1CCC2C3CC=C4CC(OC=O)CCC4(C)C3CCC21C (centres undefined)
inactive: [1] 1.35% | [2] 11.3% | [3] 3.85% | [4] 5.95% | [5] -2.9% | [6] -2%
